Laboratory results taken from PubChem BioAssay (Tox21).
Results filed as inconclusive are left out. A number with no mark means an inactive call. Activity calls are given as the source filed them. The call rests on the fitted dose curve; in most records, active means well fitted activation curve with a large enough effect in the repeat runs; inconclusive means weak or mixed curves; inactive means flat fitted curve, though single readings scatter.

assay: A CellTox Green Cytotoxicity Assay to monitor cytotoxicity in HEK293 cells - 32 hour (AID 1224881); conditions: CellTox Green fluorescence; series mostly up to 76.8 µM; cytotoxicity increase: at the top concentration; further: nearly all actives have a fitted effect of over 40% in size
Description: National Center for Advancing Translational Sciences [NCATS]
NIH Chemical Genomics Center [NCGC]
U.S. Environmental Protection Agency [EPA]
National Institutes of Environmental Health Sciences [NIEHS]
National Toxicology Program [NTP]
Cell-based models are critical for drug discovery. Determining the natural cytotoxic effects resulting from test compounds is an essential research activity. A CellTox Green Cytotoxicity Assay to monitor cytotoxicity in real time of continues cell culture during 40 hours of the compound treatment was used to screen Tox21 10K library compounds in Hek293 cells. CellTox Green Cytotoxicity Assay is a nonlytic, homogeneous, biofluorescent method to measure cytotoxicity in cell culture after experimental manipulation. The assay system uses a proprietary asymmetric cyanine dye that is excluded from viable cells but preferentially stains the dead cell's DNA. […] Viable cells produce no appreciable increases in fluorescence. Therefore, the fluorescence signal produced by the binding interaction with dead cell DNA is proportional to cytotoxicity.
The mixture of Hek293 cell suspension and reagents were dispensed at 600cells/6 ul/well in 1536-well tissue culture treated black solid bottom plates using a Multidrop dispenser. After the assay plates were incubated at a 37 C/5% CO2 incubator for 5 hours, 23 nL of compounds dissolved in DMSO, positive and negative controls was transferred to the assay plate by a pintool work station. The plates were incubated at 37 C for 40 hours. The fluorescence intensity were measured at 0h, 8h, 16h, 24h, 32h and 40h time points using ViewLux plate reader during compound treatment.
On the % scale 0 is the no-effect control and ±100 the full control effect; potency means the concentration at half of the fitted maximal effect.

| SMILES | cytotoxicity increase | Potency |
| --- | --- | --- |
| COc1ccccc1OC | 1.22% | – |
| Cc1cc(OC(=O)N(C)C)nn1C(=O)N(C)C | -9.73% | – |
| CCCN1CCC[C@@H]2Cc3nc(N)ncc3C[C@H]21 | – | 16.9 µM (active) |
| CC(C)(C)C(=O)C(Cl)Cl | -15.5% | – |
| O=C(Cl)C(Cl)(Cl)Cl | -1.78% | – |
| C[C@@H](N)[C@@H](O)c1ccccc1 | -0.421% [at 35.3 µM] | – |
| C=C(Cl)CCl | -1.26% | – |
| CCCC(C)(COC(N)=O)COC(N)=O | -0.242% | – |
| CCCCCCC(=O)CCCCCC/C=C/C[C@@H](O)[C@H](O)[C@@](N)(CO)C(=O)O | -8.63% [at 15.8 µM] | – |
| O=C(O)c1c(Cl)ccc2cc(Cl)cnc12 | -8.52% | – |
| CN=CNc1ccc(C)cc1C | 3.53% | – |
| CCCOC(=O)c1cncn1C(C)c1ccccc1 (stereo not given) | -9.25% [at 35.3 µM] | – |
| O=P(O)(O)CN(CP(=O)(O)O)CP(=O)(O)O | 21.6% [at 15.8 µM] | – |
| O=C1C2CC=CCC2C(=O)N1SC(Cl)(Cl)Cl (stereo not given) | – | 21.5 µM (active) |
| Cc1ccc(S(=O)(=O)N[C@@H](CCCCN)C(=O)CCl)cc1 | 3.09% [at 35.3 µM] | – |
| COc1ccc(C=O)cc1O | -0.882% | – |
| OP(O)c1ccccc1 | -10.5% | – |
| CC(=NC#N)N(C)Cc1ccc(Cl)nc1 | -4.27% | – |
| CCN1CCCC1CNC(=O)C(O)(c1ccccc1)c1ccccc1 (stereo not given) | -1.2% [at 35.3 µM] | – |
| COc1cccc([C@@]2(O)CCCC[C@@H]2CN(C)C)c1 | 1.97% [at 35.3 µM] | – |

| SMILES | cytotoxicity increase | Potency |
| --- | --- | --- |
| CC(C)[N+](C)(CCC(C(N)=O)(c1ccccc1)c1ccccc1)C(C)C | 1.28% [at 35.3 µM] | – |
| CC(C)(C)c1cc(O)ccc1O | – | inactive |
| COC(=O)c1ccccc1CS(=O)(=O)NC(=O)Nc1nc(OC)cc(OC)n1 | -0.0513% | – |
| CCOC(=O)CCl | -10.6% | – |
| O=C(Cl)CCl | -9.05% | – |
| O=[N+]([O-])CCO | -20.2% | – |
| CC(=O)CN(CC(C)=O)N=O | 14.7% | – |
| ClCCCCl | -9.88% | – |
| O=C/C=C/c1ccco1 | 7.63% | – |
| CN(C)C(=O)Oc1cc(OC(=O)N(C)C)cc(C(O)CNC(C)(C)C)c1 (stereo not given) | -45.6% [at 35.3 µM] | – |
| CC[C@@H](CO)NC(=O)[C@@H]1C=C2c3cccc4c3c(cn4C)C[C@H]2N(C)C1 | -20.6% [at 35.3 µM] | – |
| C=CC(=O)OCCN(C)C | -4.54% | – |
| Clc1cc2c(cc1Cl)Oc1cc(Cl)c(Cl)cc1O2 | -34% [at 0.29 µM] | – |
| C[N+]1(C)CCCCC1 | -12.1% | – |
| N[C@@H]1C[C@H]1c1ccccc1 | -15.9% [at 35.3 µM] | – |
| COC[C@@H](NC(C)=O)C(=O)NCc1ccccc1 | 0.69% [at 35.3 µM] | – |
| CCCCCCCCBr | -14.6% | – |
| CC(C)(C)C(=O)Cl | -17% | – |
| CCC1(c2ccccc2)CCC(=O)NC1=O (stereo not given) | -10.1% [at 35.3 µM] | – |
| CCc1ccc(C2CCNCC2)cc1 | 0.273% [at 35.3 µM] | – |
